Screening results: PubChem, several laboratories
NTR1 ag = NTR1 (human) agonism; hit rate 0.17% among 330,000; AID 493036; NTR1-U2OS beta-arrestin-GFP spot imaging, agonist mode; activation, % at 20 µM;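 active = activation at or above 40% of the spot to cytoplasm intensity ratio, with at least 20 cells analyzed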;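 note: 0% = DMSO without peptide and 100% = 100 nM NTR1 peptide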
Target sequence (P30989 whole entry, looked up): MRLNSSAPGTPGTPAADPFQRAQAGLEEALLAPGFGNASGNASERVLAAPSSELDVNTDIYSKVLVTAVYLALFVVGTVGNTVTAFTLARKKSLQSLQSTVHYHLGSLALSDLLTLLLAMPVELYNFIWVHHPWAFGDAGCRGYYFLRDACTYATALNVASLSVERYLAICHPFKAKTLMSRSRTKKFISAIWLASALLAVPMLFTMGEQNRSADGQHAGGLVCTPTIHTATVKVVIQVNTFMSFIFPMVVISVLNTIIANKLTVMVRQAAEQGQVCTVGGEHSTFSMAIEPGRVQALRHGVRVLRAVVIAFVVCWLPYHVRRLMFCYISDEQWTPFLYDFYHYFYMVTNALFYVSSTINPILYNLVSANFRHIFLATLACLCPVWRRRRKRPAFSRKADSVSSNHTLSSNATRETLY
CRFBP-R2 agonist = agonists of human CRF-binding protein/CRF-R2 receptor complex | HEK293 CRF-R2/CRF-BP, calcium dye fluorescence (FLIPR); percent of saturating CRF peptide response | activation, % at 13.2 µM | hit rate 0.46% among 350,000 | AID 588473;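 active = activation of at least 50%, plus an integration ratio under a set limit after plate pattern correction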;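 note: plate controls were neutral control wells without compound for no effect and CRF at EC100 for full effect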
CRFBP-R2 block = antagonists of CRF-binding protein/CRF-R2 receptor complex; HEK293 CRF-R2/CRF-BP, CRF-induced calcium fluorescence; inhibition, % at 11.8 µM; hit rate 0.59% among 350,000; AID 588475;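 active = inhibition of the ligand-induced calcium signal above about 50% at the single tested concentration, limit read from the data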
V-ATPase pHluor = alters yeast V-ATPase proton transport; AID 504577; hit rate 0.37% among 350,000; S. cerevisiae, pHLuorin cytosolic pH fluorescence; response, % at 10 µM; in the data active = response mostly above about 7.3%, no sharp cut-off; inactive = mostly below about 5.4%; note: actives read high
The depositor's hits bear a star; . = no result given. Hits are enriched below; roughly 1.5% of the tested compounds scored in any of these assays.

SMILES	NTR1 ag	CRFBP-R2 agonist	CRFBP-R2 block	V-ATPase pHluor
COc1ccccc1N1CCN(c2ncc(C(=O)N3CCN(c4cccc(Cl)c4)CC3)c3ccccc23)CC1	7	115*	-290	0
CC[C@H]1OC(=O)[C@H](C)[C@@H](O[C@H]2C[C@@](C)(OC)[C@@H](O)[C@H](C)O2)[C@H](C)[C@@H](O[C@@H]2O[C@H](C)C[C@H](N(C)C)[C@H]2O)[C@](C)(O)C[C@@H](C)CN(C)[C@H](C)[C@@H](O)[C@]1(C)O	2	3	-2	1
CC(=O)Nc1ccc2c(c1)CN(c1cc(C)ccc1C)CO2	-1	1	27	-4
O=C(N/N=C/c1sc(N2CCOCC2)nc1-c1ccccc1)c1ccccc1Cl	-1	-2	27	-1
COc1cc(/C=C/C(=O)OC(C)C(=O)Nc2c(C)n(C)n(-c3ccccc3)c2=O)ccc1O (stereo unspecified)	-1	-2	9	-4
CCOC(=O)c1c(C)[nH]c(C(=O)C(C)OC(=O)c2cnc(C)cn2)c1C (stereo unspecified)	-1	0	-9	1
Nc1c(C(=O)CSc2nccn2-c2cccc(F)c2)c(=O)[nH]c(=O)n1C1CC1	-1	0	3	-6
COc1cc(/C=C2\SC(=O)N(c3cccc(Cl)c3)C2=O)cc([N+](=O)[O-])c1O	0	-6	54*	1
CSc1ccc(/C=C(/NC(=O)c2ccccc2)C(=O)NCCN2CCOCC2)cc1	2	0	2	6
CCc1ccc(NC(=O)C(C)OC(=O)/C=C/c2ccc(O)c(OC)c2)cc1 (stereo unspecified)	11	92*	-66	3
CCN(C(=O)CSc1cc(C)c2ccc(OC)cc2n1)C1CCS(=O)(=O)C1 (stereo unspecified)	2	0	98*	5
O=C(O)c1cc(=O)[nH]c2ccccc12	.	-2	11	2
COc1ccc(Cl)cc1NC(=O)C1CCN(C(=O)C2CC(=O)N(c3ccc(C)cc3)C2)CC1 (stereo unspecified)	0	1	23	0
O=C1OCCC1Sc1nc2cc(Cl)ccc2s1 (stereo unspecified)	5	-1	38	12
CN(C)c1ccc(/C=C(/C(=O)c2ccc(Cl)cc2Cl)n2cncn2)cc1	0	71*	-122	-3
CC(C)c1cc(NC(=O)c2ccccc2)cc(C(C)C)c1O	0	-3	82*	1
Cc1cc(N=NC(=O)c2ccccc2O)c2ccccc2c1O	1	26	51*	1
COc1ccc(CCNC(=O)C(=O)NCC2OCCN2S(=O)(=O)c2cc(F)ccc2F)cc1OC (stereo unspecified)	0	2	26	4
Cc1cccc(C(=O)Nc2nnc(-c3ccco3)o2)c1	0	-2	13	1
O=S(=O)([N-]c1nc2ccccc2nc1-[n+]1ccc(-c2ccncc2)cc1)c1ccccc1	-1	224*	-99	0
COc1cc([N+](=O)[O-])c(C)cc1NC(=O)c1ccc(OC)c(OC)c1	.	20	-12	1
CCOC(=O)CC1C(=O)NCCN1C(=O)c1ccc(Cl)cc1 (stereo unspecified)	-1	0	1	2
CCOC(=O)c1c(-c2ccc(OC)c(OC)c2)csc1NC(=O)C1CCCO1 (stereo unspecified)	0	-6	60*	0
Cc1cccc(S(=O)(=O)c2c(N)n(Cc3ccco3)c3nc4ccccc4nc23)c1	4	97*	-93	1
Cc1ccc(S(=O)(=O)c2c(N)n(Cc3ccco3)c3nc4ccccc4nc23)cc1	2	33	-7	3
SMILES	NTR1 ag	CRFBP-R2 agonist	CRFBP-R2 block	V-ATPase pHluor
O=C(NCCc1cn[nH]c1)C1CCC(=O)N(CCc2cccc(F)c2)C1 (stereo unspecified)	3	-1	104*	2
CCN(CC)c1ccc2cc(-c3nc4ccccc4[nH]3)c(=O)oc2c1	-3	227*	-190	-10
Cc1c(C)c(C)c(S(=O)(=O)N2CCSCC2)c(C)c1C	2	-2	-19	20*
CCC(C)NS(=O)(=O)c1ccc(OCC(=O)NCc2ccccn2)cc1 (stereo unspecified)	0	14	51*	-2
COc1ccccc1NC(=O)C(C)OC(=O)Cc1n[nH]c(=O)c2ccccc12 (stereo unspecified)	0	1	-14	16*
COc1cc(/C=N/NC(=O)c2cccc(C(=O)N/N=C/c3ccc(O)c(OC)c3)n2)ccc1O	-2	4	11	-3
CC1(C)CC[C@]2(C(=O)O)CC[C@]3(C)C(=CC[C@@H]4[C@@]5(C)CC[C@H](O[C@@H]6O[C@H](C(=O)O)[C@@H](O)[C@H](O[C@@H]7OC[C@H](O)[C@H](O)[C@H]7O)[C@H]6O)C(C)(C)[C@@H]5CC[C@]43C)[C@@H]2C1	3	256*	-227	3
O=C(/C=C/c1cc(Br)ccc1O)c1ccco1	47*	7	-11	-1
Cc1cc(=O)c2cccc(Br)c2[nH]1	0	-3	11	-1
C=CCC[C@@H](Cc1ccc(F)cc1)C(=O)OC[C@H](Cc1c[nH]c2ccccc12)NC(=O)[C@@H](CC=C)CC(=O)NCCO	8	58*	-27	-3
